Potency and affinity values are given separately. The source made the active and inactive calls.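 Rule for the calls: active = a dose-response fit showing signal loss, with half-maximal concentration no higher than twice the top tested dose; inconclusive = flat fit between 30% and 70% signal loss, or poor fit; inactive = the rest.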
Experiment: HepG2 cell cytotoxicity, dose response, cytotoxicity control, cherry-picks, set 2 (AID 687002)
Details: HepG2 viability, ATP luminescence (CellTiter-Glo), 48 h; series mostly up to 26 µM; activity change, negative = cytotoxicity: at the top concentration
For `Cc1cc(C(=O)NC(=S)Nc2ccccc2N2CCOCC2)ccc1[N+](=O)[O-]`, the “activity change, negative = cytotoxicity” value was -11% (inactive). In the case of `COC(=O)C1=C(C)N(Cc2ccccc2)C(=S)NC1c1ccc(Br)cc1` (stereo not drawn), the “activity change, negative = cytotoxicity” value was 1.02% [at 23.5 µM] (inactive). With `Cc1cc(C)c2nc(N3CCN(C(=O)c4cccs4)CC3)sc2c1` the “activity change, negative = cytotoxicity” value was -7.49% (inactive). For `S=C(Nc1ccccc1)Nc1cc(Cl)ccc1Oc1ccccc1`, the “activity change, negative = cytotoxicity” value was -7.82% (inactive). With `Cc1ccccc1NC(=S)NC(=O)CCc1ccccc1` the “activity change, negative = cytotoxicity” value was -12.5% (inactive). With `COC(=O)C1=C(C)N(Cc2ccc(Cl)cc2)C(=S)NC1c1ccc(F)cc1` (stereo not drawn) the outcome was “inactive”. For `CCCOc1ccc(CNC(=S)NCc2ccc(OC(C)C)cc2)cc1`, the “activity change, negative = cytotoxicity” value was -19.7% (inactive). For `COC(=O)C1=C(C)N(Cc2ccc(Br)cc2)C(=S)NC1c1ccc(OC)cc1` (stereo not drawn), the outcome was “inactive”. In the case of `COc1ccccc1NC(=S)NCc1ccccc1Cl`, the “activity change, negative = cytotoxicity” value was -13% (inactive). For `S=C(NCCCc1ccccc1)Nc1ccccc1`, the “activity change, negative = cytotoxicity” value was -4.52% (inactive). With `Cc1ccc(C(=O)NC(=S)Nc2ccccc2N2CCCC2)cc1[N+](=O)[O-]` the “activity change, negative = cytotoxicity” value was -2.48% (inactive). With `COc1ccc(C(=O)NC(=S)Nc2ccccc2N2CCCCC2)cc1[N+](=O)[O-]` the “activity change, negative = cytotoxicity” value was 18.8% (inactive). With `COCC(=O)Nc1ccc2c(c1)C(=O)N(C)C[C@H](OC)[C@@H](C)CN(C(=O)c1ccccc1)[C@@H](C)CO2` the “activity change, negative = cytotoxicity” value was 9.85% (inactive). In the case of `COc1ccc(N2CCN(C(=O)Cc3cccs3)CC2)cc1`, the “activity change, negative = cytotoxicity” value was -4.23% (inactive). With `O=C(NC(=S)Nc1ccccc1N1CCCC1)c1ccc([N+](=O)[O-])cc1` the “activity change, negative = cytotoxicity” value was -13.7% (inactive). For `COc1ccc(CNC(=S)NCc2ccc(OC)cc2)cc1`, the “activity change, negative = cytotoxicity” value was -5.48% (inactive). For `COC(=O)C1=C(C)N(Cc2ccccc2)C(=S)NC1c1ccc(Cl)cc1` (stereo not drawn), the “activity change, negative = cytotoxicity” value was 6.44% (inactive). For `Cc1cccc2sc(N3CCN(C(=O)c4cccs4)CC3)nc12`, the “activity change, negative = cytotoxicity” value was 4.84% (inactive).
